In PubChem BioAssay AID463173 (ICCB-Longwood Screening Facility, Harvard Medical School, 2010):
The campaign covered roughly 52,000 compounds. About 4,300 (8.3%) were called active. The full list was thinned out, with actives kept by preference. Unmarked numbers belong to inactive results. Rule as the data show it: active = survival mostly below about 52% (no sharp cut-off); inactive = mostly above about 56%.

System: DeltatarO mutant
Experiment: S. aureus survival, RN4220 and DeltatarO strains – OD600, teichoic acid synthesis inhibitors, primary screen (AID 463173)
Settings: S. aureus RN4220 wild type/DeltatarO growth, OD600, 18 h, stronger effect = lower value, screened at 18.75 µg/mL (by protocol)

Row | SMILES | survival
1 | Cc1ccc(CNc2ncnc3c2nnn3C)cc1 | 58%
2 | Cc1ccc(-n2ncc3c(N(CCO)Cc4ccccc4)ncnc32)cc1 | 8% (active)
3 | O=C(c1ccc(F)cc1)N1c2nc(-c3ccco3)nn2C2(CCCCC2)[C@@H]2CCCC[C@@H]21 | 53%
4 | CCOc1ccc(Nc2nc3ccccc3c3nnc(CC)n23)cc1 | 62%
5 | Cc1ccc(S(=O)(=O)N2CCCc3cc(NS(=O)(=O)c4ccc(C)c(C)c4)ccc32)cc1 | 67%
6 | COc1cccc(C2=CC(c3ccc(OC)c(OC)c3OC)n3ncnc3N2)c1 (stereo not drawn) | 91%
7 | O=C1CC(C(=O)NCc2ccccc2)N=C(N2CCCCC2)N1 (stereo not drawn) | 97%
8 | Cc1c(C)n(Cc2ccccc2)c2ccc(C(=O)NC(C)c3ccccc3)cc12 (stereo not drawn) | 78%
9 | CCOC(=O)c1cc(NC(=O)c2ccc(C)cc2)c(=O)n2c1oc1ccccc12 | 52%
10 | CCc1ccc(C2=NN(CCC(=O)NCCc3ccc(Cl)cc3)C(=O)CC2)cc1 | 128%
11 | Cc1ccc2c(c1)c1c(c(=O)n(Cc3ccccc3)c(=O)n1Cc1cccc(F)c1)n2C | 89%
12 | CCc1ccc(S(=O)(=O)c2cn(C)c3cc(OC)c(OC)cc3c2=O)cc1 | 121%
13 | COc1cccc(CNC(=O)CSc2nc(=O)[nH]c3c2CCC3)c1 | 80%
14 | O=C(NCC(c1cccs1)S(=O)(=O)c1ccccc1)c1ccc(C(F)(F)F)cc1 (stereo not drawn) | 90%
15 | COc1cc(OC)cc(C(=O)Nc2ccc(-c3nc4ccccc4s3)cc2C)c1 | 72%
16 | O=C(Cn1c(-c2cccs2)cc2ccccc21)NCCCN1CCN(c2ccccc2F)CC1 | 69%
17 | COc1ccccc1-c1nc2c3c(-c4ccccc4)c(-c4ccccc4)oc3ncn2n1 | 70%
18 | CC(NC(=O)C1CCN(C(=O)c2ccc(-n3ccc4ccccc43)s2)CC1)c1ccccc1 (stereo not drawn) | 79%
19 | Cc1cccc(-c2noc(CN(C(=O)c3ccccc3Cl)C(C)C)n2)c1 | 62%
20 | COc1ccccc1OCC(=O)Nc1nc2c(s1)CC(C)CC2 (stereo not drawn) | 69%
21 | COc1ccc2cc3cc(C(=O)N4CCN(c5cccc(C(F)(F)F)c5)CC4)sc3nc2c1 | 119%
22 | Cc1ccc(N2CCN(C(=O)NCc3noc4ccccc34)CC2C)cc1 (stereo not drawn) | 30% (active)
23 | CC(=O)Nc1nonc1-c1nnc(SCC(=O)Nc2ccccc2Cl)n1C | 50%
24 | Cc1ccc(-c2nc(C)c(CCNC(=O)C(=O)Nc3ccc(C)c(Cl)c3)s2)cc1 | 74%

Row | SMILES | survival
25 | CCCCCn1c(=O)[nH]c2cc(C(=O)N3CCN(c4ccc(OC)cc4)CC3)ccc2c1=O | 135%
26 | Cc1ccc(C2=NC(c3ccc(F)cc3)=Nc3ccc(C)cc3N2)cc1 | 72%
27 | O=C(Nc1ccc2c(c1)OCCO2)C1CCCN(S(=O)(=O)Cc2ccccc2)C1 (stereo not drawn) | 102%
28 | Cc1ccc(CCNC(=O)c2ccc(CSCc3ccccc3C)o2)cc1 | 32% (active)
29 | CCN1C(C(=O)c2ccccc2)=C(OC(=O)COc2ccccc2)c2ccccc2S1(=O)=O | 41% (active)
30 | COc1nnc(-c2ccc(N3CCCCC3)c(NC(=O)c3ccccc3Cl)c2)c2ccccc12 | -1% (active)
31 | COC(=O)c1ccc(Cn2nc(-c3ccc(C)c(C)c3)ccc2=O)cc1 | 67%
32 | COc1ccc(C2=C(C)C(=O)N(Cc3ccc(C(=O)NC(C)c4ccccc4)cc3)S2(=O)=O)cc1 (stereo not drawn) | 91%
33 | CCOc1ccccc1NC(=O)C1=C(C)Nc2ncnn2C1c1cccs1 (stereo not drawn) | 37% (active)
34 | Cc1ccc(CN(Cc2ccco2)C(=O)c2ccccc2Cl)o1 | 74%
35 | CC(C)NC(=O)c1ccc(-n2c(-c3ccccc3)cc3c2CCCCC3)cc1 | 108%
36 | Cc1cccc(C(=O)Nc2nnc(S(=O)(=O)N(C)c3ccccc3C)s2)c1 | 32% (active)
37 | COc1cccc2cc(-c3nc(-c4ccc(Cl)cc4)cs3)c(=O)oc12 | 83%
38 | Cc1ccc(C)c(C(=O)CSc2nc(-c3ccccc3)nc3c2CCCC3)c1 | 2% (active)
39 | COc1ccc(/C=C(\C#N)C(=O)NCc2ccco2)cc1C | 80%
40 | O=C(NCCc1ccc(Cl)cc1)c1ccc2c(c1)N(Cc1ccccc1)C(=O)CS2 | 25% (active)
41 | CCc1ccc(NC(=O)CSc2ccc(-c3cccs3)nn2)cc1 | 72%
42 | CN(c1ccccc1)S(=O)(=O)c1nnc(NC(=O)c2ccco2)s1 | 47%
43 | O=C(Cn1c(-c2ccccc2)noc1=O)Nc1cccc(Cl)c1Cl | 98%
44 | O=c1c2sc3ccccc3c2n(Cc2ccccc2Cl)c(=O)n1Cc1ccccc1 | 56%
45 | O=C(/C=C/c1ccco1)OCCN1CCOCC1 | 69%
46 | COc1ccc(NC(=O)c2cc(C)nc3c2c(C)nn3-c2cccc(Cl)c2C)c(OC)c1 | 88%
47 | CCOC(=O)c1c(NC(=O)CCCOc2ccc(C(C)(C)C)cc2)sc2c1CCC2 | 9% (active)
48 | Cc1cccc(NC(=O)c2cnn(-c3ccccc3)c2-n2cccc2)c1C | 77%

Row | SMILES | survival
49 | COc1ccc(S(=O)(=O)N2CCCN(CC(=O)Nc3ccc(OC)cc3OC)CC2)cc1 | 72%
50 | Cc1ccc(N2CC(NC(=O)c3cccc(Cl)c3)CC2=O)cc1C (stereo not drawn) | 75%
51 | COc1cccc(-c2nc(SCC(=O)NC3CCCC3)c(-c3ccc(C)cc3)[nH]2)c1 | 107%
52 | COc1ccc(Br)cc1C(=O)Nc1ccc(-c2nc3cc(Cl)ccc3o2)cc1 | 43% (active)
53 | CN1C(=O)Cc2cc(S(=O)(=O)CCC(=O)Nc3ccc(OC(F)(F)F)cc3)ccc21 | 71%
54 | COc1cccc(C(=O)Nc2cc(C)on2)c1 | 89%
55 | Cc1ccc(NC(=O)CSc2nc3nccnc3c(=O)n2CCc2c[nH]c3ccccc23)cc1C | 37% (active)
56 | CCOc1ccc(N2CC(NC(=O)c3ccc(S(=O)(=O)N4CCCC4)cc3)CC2=O)cc1 (stereo not drawn) | 87%
57 | O=S(=O)(c1ccc(Br)cc1)N1CCOCC1 | 94%
58 | COc1ccccc1Nc1nn2c(=O)c3ccc(C(=O)N4CCC(C)CC4)cc3nc2s1 | 52% (active)
59 | CCOC(=O)c1c(C)n(-c2ccccc2)c2ccc(OC(=O)c3ccccc3NC(=O)C(C)(C)C)cc12 | 55%
60 | COc1ccc2oc(=O)cc(CN3CCN(c4ccc(F)cc4)CC3)c2c1 | 61%
61 | Cn1c(=O)n(C)c2cc(S(=O)(=O)Nc3ccccc3C(=O)O)ccc21 | 105%
62 | Cc1cccc(NC(c2nnc(-c3ccccc3)o2)c2ccc(F)cc2Cl)c1C (stereo not drawn) | 61%
63 | Cc1ccc(CNC(=O)Cn2ncc3c([nH]c4ccc(C)cc43)c2=O)cc1 | 88%
64 | CCOC(=O)c1sc2ccccc2c1S(=O)(=O)Nc1cccc(C(F)(F)F)c1 | 63%
65 | Cc1nc(-c2ccccc2)cc(=O)[nH]1 | 109%
66 | COc1ccc(Cn2nnnc2C(c2ccccc2)N2CCC(C)CC2)cc1 (stereo not drawn) | 68%
67 | COC(=O)Cc1c(C)nc2nc(-c3ccc(C)cc3)[nH]n2c1=O | 92%
68 | CC(=O)c1cccc(NC(=O)c2ccc(Cl)c(S(=O)(=O)N3CCOCC3)c2)c1 | 73%
69 | CCc1ccc(CN2CCc3nc(Nc4ccccc4)ncc3C2)cc1 | 84%
70 | COc1ccc(-c2noc(-c3ccc(N4CCN(c5ccccc5)CC4)c([N+](=O)[O-])c3)n2)cc1 | 49%
71 | Nc1nnc(CCC(CCc2nnc(N)s2)(CCc2nnc(N)s2)C(=O)c2ccccc2)s1 | 92%
72 | COc1ccc(-c2nc3scc(CCNS(=O)(=O)c4c(C)cc(C)cc4C)n3n2)cc1OC | 85%

Row | SMILES | survival
73 | O=C(Nc1cccc(F)c1)c1ccc2oc(=O)n(Cc3ccccc3)c2c1 | 70%
74 | Cc1ccc(CN(C(=O)COc2ccc([N+](=O)[O-])cc2)c2ccccn2)cc1 | 49%
75 | Cc1ccc(S(=O)(=O)Nc2ccc3c(c2)CCCN3C(=O)c2cccs2)cc1C | 70%
76 | Cc1ccc(-c2cc(C(=O)Oc3ccc(C#N)cc3)no2)cc1 | 97%
77 | CC(C(=O)N1CCCC1)N1CCN(c2ccc(F)cc2)CC1 (stereo not drawn) | 87%
78 | COc1ccc(CCNc2nc3c(c(=O)n(C)c(=O)n3C)n2Cc2ccc(F)cc2)cc1OC | 90%
79 | COc1cc(CN(C(=O)COc2ccccc2Cl)c2ccccn2)cc(OC)c1OC | 72%
80 | CC1CCCN(CNC(=O)c2ccccc2)C1 (stereo not drawn) | 92%
81 | CC(=O)Nc1cc(C(=O)NCc2ccc(C)cc2)ccc1Sc1ccc(C)cc1 | 96%
82 | Cc1ccc(-c2nn(-c3ccccc3)c3[nH]c(=O)c(CNCCN4CCOCC4)cc23)cc1 | 115%
83 | Cc1ccc(Cn2cccc(NC(=O)c3ccncc3)c2=O)cc1 | 101%
84 | Cc1ccc(OCC(=O)Nc2ccc(OCc3cc(=O)n4cccc(C)c4n3)cc2)cc1C | -5% (active)
85 | COc1cccc(CNC(=O)c2cc3c(=O)n(Cc4cccnc4)ccc3nc2C)c1 | 144%
86 | CCN1CCN(c2oc(-c3ccc(COc4ccccc4C)o3)nc2C#N)CC1 | 82%
87 | CCOc1ccc(C(=O)N2CC(=O)Nc3ccc(F)cc3C2c2ccc(F)cc2)cc1 (stereo not drawn) | 148%
88 | O=C(Nc1cccc(OCc2cc(=O)n3ccccc3n2)c1)Nc1cccc(C(F)(F)F)c1 | -4% (active)
89 | O=C1CN(C(=O)c2ccc(S(=O)(=O)N3CCCCC3)cc2)C(c2ccc(F)cc2)c2cc(Cl)ccc2N1 (stereo not drawn) | 62%
90 | Cc1ccc(N2CCN(S(=O)(=O)c3nnc(NC(=O)c4ccc(C(C)C)cc4)s3)CC2)cc1 | 42% (active)
91 | O=C(NCc1ccc(F)cc1)c1ccc2oc(=O)n(Cc3ccccc3)c2c1 | -2% (active)
92 | Cc1cc(C)nc(Nc2nc3ccccc3c(=O)[nH]2)n1 | 74% (active)
93 | CCc1ccc2oc(C(=O)N(Cc3cccc(Cl)c3)Cc3ccco3)c(C)c2c1 | 53%
